PubChem BioAssay (EPA / NIEHS)
The source made the active and inactive calls. The calls were made as follows: active = hit-call score of the fitted dose curve at least 0.9, where 1 is the maximum; inactive = score below 0.9.

Read-out: Monokine induced gamma interferon (MIG), CXCL9 (gene 4283)
Assay: BSK_SAg_MIG: BioMAP Diversity Plus: SAg Assay for Monokine induced gamma interferon (MIG) Biomarker Activity (AID 2283092)
Conditions: primary human HUVEC with PBMC; actives raise or lower the signal
Protocol: BSK_SAg is a cell-based, multiplexed-readout assay that uses umbilical vein endothelium and peripheral blood mononuclear cells, a human vascular primary cell co-culture, with measurements taken at 24 hours after chemical dosing in a 96-well plate.BSK_SAg_MIG is an assay component measured in the BSK_SAg assay. It measures MIG antibody related to regulation of gene expression using ELISA technology.Data from the assay component BSK_SAg_MIG was analyzed into 1 assay endpoint. This assay endpoint, BSK_SAg_MIG, was analyzed with bidirectional fitting relative to DMSO as the negative control and baseline of activity. Using a type of binding reporter, gain or loss-of-signal activity can be used to understand changes in the signaling as they relate to the gene CXCL9. Furthermore, this assay endpoint can be referred to as a primary readout, because this assay has produced multiple assay endpoints where this one serves a signaling function. To generalize the intended target to other relatable targets, this assay endpoint is annotated to the cytokine intended target family, where the subfamily is chemotactic factor.
The levels of cell surface (or secreted, indicated by the prefix "s") biomarker endpoints were measured by ELISA. Overt cytotoxicity to cells in confluent adherent cultures (all systems other than the BT system) was assessed by measuring total protein levels using sulforhodamine B (SRB) staining in parallel cultures at the time of biomarker measurements, indicated as SRB endpoints. For proliferation assays for adherent cell types, individual cell types are cultured at sub-confluence and relative cell numbers quantified by SRB staining at time points optimized for each system (48 h: 3C and CASM3C systems; 72 h: BT and HDF3CGF systems; 96 h: SAg system). SRB was performed by staining cells with 0.1% SRB after fixation with 10% TCA and reading wells at 560 nm.Viability and proliferation of PBMC (T cells) was quantified by Alamar Blue reduction for the SAg and BT systems. For PBMC viability (referred to as PBMC Cytotoxicity within the assay endpoint names), cells were plated (75,000/well in a 96-well plate) and then chemical samples added for 1 h before addition of activators, SEB and TSST-1 (20 ng/mL final concentration each). Cells were incubated for 90 h. Then, Alamar Blue (20 uL/well) (Invitrogen, Cat DAL1100) was added for 6 h, and the plates were read with a fluorescence microplate reader at 546/580 nm (excitation/emission). For PBMC proliferation, cells were plated and activated as above but incubated for only 16 h prior to addition of Alamar Blue. Plates were read after 6 h.

Row | Compound | outcome | AC50
1 | [Cl-].[Cl-].[Hg+2] | inactive | –
2 | [As]#[In] | inactive | –
3 | Nc1ccc([N+](=O)[O-])cc1 | inactive | –
4 | CS(=O)(=O)NC(=O)c1cc(Oc2ccc(C(F)(F)F)cc2Cl)ccc1[N+](=O)[O-] | inactive | –
5 | CCCCCOC(=O)c1ccccc1C(=O)OCCCCC | inactive | –
6 | CCCCCCCCOC(=O)c1ccc(C(=O)OCCCCCCCC)c(C(=O)OCCCCCCCC)c1 | inactive | –
7 | Brc1ccc(Oc2ccccc2)cc1 | inactive | –
8 | CCC(C)c1ccc(O)cc1 (stereo not given) | inactive | –
9 | CCCCCCCCn1sccc1=O | – | 14.2 µM (active)
10 | CCN(CC)N=O | inactive | –
11 | Oc1ccccc1Cl | inactive | –
12 | CCCCC(CC)COC(=O)c1ccc(C(=O)OCC(CC)CCCC)c(C(=O)OCC(CC)CCCC)c1 (stereo not given) | inactive | –
13 | Nc1cc(Cl)cc(C(=O)O)c1Cl | inactive | –
14 | COC(=O)Nc1nc2ccccc2[nH]1 | inactive | –
15 | ClCCOCCCl | inactive | –
16 | OCCOCCO | inactive | –
17 | CC(C)(OOC(C)(C)c1ccccc1)c1ccccc1 | – | 31.3 µM (active)
18 | Oc1ccc2ccc3cccc4ccc1c2c34 | – | 36.7 µM (active)
19 | c1ccc2c(c1)oc1ccccc12 | inactive | –
20 | CC(C)(C)C(O)(CCc1ccc(Cl)cc1)Cn1cncn1 (stereo not given) | inactive | –

Row | Compound | outcome | AC50
21 | CCN(CC)CCO | inactive | –
22 | Clc1ccc(C(c2ccc(Cl)cc2)C(Cl)(Cl)Cl)cc1 | – | 35.1 µM (active)
23 | c1ccc(NNc2ccccc2)cc1 | inactive | –
24 | Cn1cc(-c2ccccc2)c(=O)c(-c2cccc(C(F)(F)F)c2)c1 | inactive | –
25 | CCC12COCN1COC2 | inactive | –
26 | Nc1ccc(Cl)cc1N | inactive | –
27 | c1ccc(C2CO2)cc1 (stereo not given) | inactive | –
28 | Cc1ccc(N=C=O)cc1N=C=O | inactive | –
29 | Clc1ccccc1Cl | inactive | –
30 | CC(C)(C)OOC(C)(C)CCC(C)(C)OOC(C)(C)C | inactive | –
31 | O=C(N[C@H](c1ccccc1)[C@@H]1CN2CCC1CC2)c1c(Cl)ccc(C(F)(F)F)c1Cl | inactive | –
32 | CCC[CH2][Sn]([Cl])([CH2]CCC)[CH2]CCC | – | 0.148 µM (active)
33 | O=C(Oc1ccc(Br)cc1)N1CCN2CCC1CC2 | inactive | –
34 | O=[N+]([O-])c1ccc(Oc2ccc(Cl)cc2Cl)cc1 | inactive | –
35 | CC(C)COC(=O)c1ccccc1C(=O)OCC(C)C | inactive | –
36 | Cc1ccc(N)c(N)c1 | inactive | –
37 | CNC(=O)Oc1cccc2c1OC(C)(C)C2 | inactive | –
38 | Clc1ccc(C(c2ccc(Cl)cc2)C(Cl)Cl)cc1 | – | 35.6 µM (active)
39 | CO[C@@H]1[C@H](OC(=O)NC(=O)CCl)CC[C@]2(CO2)[C@H]1[C@@]1(C)O[C@@H]1CC=C(C)C | inactive | –
40 | CCOC(=O)[C@]1(c2ccccc2)Oc2ccccc2[C@@H]1N | inactive | –
